Sampled rows, rich in hits. Any-hit rate of the full collection: about 12%.
Pf growth 96h: P. falciparum growth inhibition at 96 hours | P. falciparum luciferase reporter growth, 96 h | Potency, µM (highest dose often 28.7 µM), actives largely listed as inhibitors | 320,000 compounds, 6.9% hits
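Parasite growth measured via integrated firefly luciferase reporter in P. falciparum. Infected erythrocytes at 2% hematocrit, 0.05% parasitemia final were treated 96 hours at 37 C under 5% CO2, and luminescence was read.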
SARS PLP yeast: SARS-CoV PLP inhibition in yeast; S. cerevisiae expressing SARS-CoV PLpro, growth rescue; AID 485353; Potency, µM (series often up to 32.9 µM), most hits filed as activators; 330,000 compounds, 0.19% hits; calls by dose curve; further: nearly all actives have a fitted effect of over 55% in size
Sm TGR block: blocks Schistosoma mansoni thioredoxin glutathione reductase; purified TGR, DTNB reduction, TNB absorbance 405 nm; 360,000 compounds, 3% hits; Potency, µM (doses to about 114 µM), usual class: inhibitors; Q962Y6; AID 485364; further: nearly all actives have a fitted effect of over 60% in size
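First, TGR (20 nM dispensed) and NADPH were mixed with compound. Second, a 15 min room-temperature incubation followed. Third, further NADPH and then DTNB were added to start the reaction. Finally, TNB absorbance was monitored kinetically.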
Pf growth 48h: P. falciparum growth inhibition at 48 hours (one generation) | P. falciparum luciferase growth in erythrocytes, 48 h | Potency, µM (highest dose often 28.7 µM), hits mostly inhibitors | 310,000 compounds, 5.9% hits
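Cell-based growth assay: transgenic P. falciparum expressing firefly luciferase, cultured in red cells within RPMI 1640 containing 0.5% w/v Albumax, 24 mM bicarbonate and gentamycin. A drop in luciferase activity indicates inhibition.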
Numbers stand for hits; . = inactive; ? = inconclusive; / = not tested or not shown; ! = a repeat was not active; [ ] = remark or other dose. Unless noted, the call rests on the fitted dose curve; in most records, active means well fitted curve in the direction sought with a large enough effect; inconclusive means small, poorly fitted or top-dose-only effect, or another doubt; inactive means no such curve, though single readings can be large; an effect the other way counts as inactive or inconclusive.

SMILES	Pf growth 96h	SARS PLP yeast	Sm TGR block	Pf growth 48h
COc1c2ccoc2nc2c(OC)c(OCC(OC(C)=O)C(C)(C)O)ccc12 (stereo unspecified)	.	.	.	.
S=C(NCc1ccc(Cl)cc1)Nc1ccc(Cl)cc1Cl	?	.	.	.
COc1cc(OC)c(/C=N/NC(=O)c2ccncc2)c(OC)c1	.	.	.	.
Cc1ccc(C)c(N2CCN(S(=O)(=O)c3ccc(C(=O)N(C)C)s3)CC2)c1	/	/	.	/
Cc1cc(C(=O)NNc2ccc(Cl)cc2)no1	.	.	.	.
COc1cccc(CC(=O)Nc2cc(S(=O)(=O)N3CCOCC3)ccc2OC)c1	?	.	.	.
Cc1nc(N2CCOCC2)[nH]c(=O)c1CCC(C)C	/	.	.	.
Cc1ccc(-c2cc(C(=O)N3CCN(c4ccccc4O)CC3)c3ccccc3n2)o1	13µM	.	?	?
CCCCCCCCCOC(=O)C[n+]1csc(CCO)c1C	?	.	.	.
CC1CCN(Cc2c(O)ccc3c(=O)c(-c4ccc(Cl)cc4)c(C(F)(F)F)oc23)CC1	/	/	.	/
COc1cccc(NS(=O)(=O)c2c(C)cc(C)cc2C)c1	?	.	.	13µM
Fc1cc(Br)ccc1NC(=S)Nc1ccccc1	?	.	28.2µM	.
O=C(Nc1cccc2cccnc12)c1ccc(F)cc1	/	/	.	/
CCc1c(O)cc2n(c1=O)-c1ccc(Cl)cc1C2(C)C	.	.	.	12µM
Cc1ccccc1NS(=O)(=O)c1cc2c3c(c1)CC(=O)N3CCC2	.	.	.	13µM
CCOC(=O)c1ccc(Nc2c(-c3ccc(O)c(OC)c3)nc3nc[nH]n23)cc1	/	/	31.6µM	/
Cc1ccc(CONC(=O)c2ccc([N+](=O)[O-])cc2)cc1	.	.	.	.
CNC(=O)CC1C(=O)N(c2ccc(Cl)cc2)C(=S)N1CCc1ccc(OC)c(OC)c1 (stereo unspecified)	.	.	.	12µM
Nc1c2c(nc3ccn(-c4ccccc4)c(=O)c13)CCCCC2	16.5µM	.	.	?
COc1ccc(Cl)cc1NC(=O)CN(C)C(=O)Cc1n[nH]c(=O)c2ccccc12	.	.	.	.
COCCNc1nc(SC)nc2sc3c(c12)CCN(C)C3	?	.	.	.
O=C(NC1(C(=O)NC2CCCC2)CCCCC1)c1ccc2c(c1)OCO2	9.3µM	.	.	.
COC(=O)c1ccc(NC(=O)c2nn(C)c3c2CS(=O)(=O)c2ccccc2-3)cc1	/	/	.	/
Cc1ccc2oc(=O)c(S(=O)(=O)c3ccc(C(C)(C)C)cc3)cc2c1	/	/	.	/
C[C@H](NC(=O)c1ccccc1Cl)C(=O)OC(C(=O)Nc1cc(C(F)(F)F)ccc1Cl)c1ccccc1 (stereo partly specified)	8.28µM	.	.	/
SMILES	Pf growth 96h	SARS PLP yeast	Sm TGR block	Pf growth 48h
O=C(Nc1cc(F)ccc1F)c1cc2nc(-c3ccco3)cc(C(F)(F)Cl)n2n1	/	/	22µM	/
CC(C)Cn1c(CN2CCN(C(=O)c3ccco3)CC2)nc2c1c(=O)n(C)c(=O)n2C	.	.	.	.
O=C(N[C@@H](Cc1ccc(O)cc1)C(=O)O)c1cccnc1	.	.	50µM	.
CN1CCC(OC(=O)COc2ccc(Br)cc2)CC1	.	.	20µM	.
Cn1c(SCC(=O)NCc2ccco2)nnc1-c1c[nH]c2ccccc12	.	.	.	/
Cc1ccc(N/C=C(\C2OC(=O)c3ccccc32)[N+](=O)[O-])c(C)c1 (stereo unspecified)	.	.	?	.
Clc1ccc(Cn2c(CN3CCCC3)nc3ccccc32)cc1	4.05µM!	.	.	?
CC(C)=CCC/C(C)=C/CC/C(C)=N/O	.	.	.	.
Cc1ccccc1-n1c(O)c(C=Nc2ccc(N(C)C)cc2)c(=O)[nH]c1=O	1.9µM	.	.	2.6µM
Cc1ccc(Cn2ncc3c(N4CCN(C)CC4)ncnc32)cc1	7.4µM	.	.	.
O=C1c2ccccc2C(=O)N1CCc1nc2ccccc2c(=O)n1Cc1ccco1	.	.	35µM	.
Cc1ccc(OCCNC(=O)c2cccc(S(=O)(=O)N3CCN(C)CC3)c2)cc1	?	.	.	?
CCS(=O)(=O)c1ncc(Cl)c(C(=O)Nc2ccc(S(=O)(=O)N3CCCC(C)C3)cc2)n1 (stereo unspecified)	.	.	0.355µM	.
Cc1ccc(OCC(=O)N/N=C/C=C/c2ccco2)cc1C	.	.	50µM	.
CC(C)SC1=NC(C)(C)C=C(/C=C/c2c(Cl)cccc2Cl)N1	3.3µM	.	20µM	/
CCOc1ccc(NC(=S)NC(=O)/C=C/c2ccco2)cc1	11.7µM	.	22.4µM	.
CCCOc1ccc(C(C)=O)cc1CSc1nc(O)cc(=O)[nH]1	0.93µM	.	.	/
COc1cccc(-c2nn(C)c3sc(C(=O)NCCc4ccc(Cl)cc4)cc23)c1	/	/	.	/
COc1ccc(NC(=O)NCc2ccccn2)cc1OC	.[5.75 µM]	.	.	.
O=C(NCc1ccco1)c1ccc(Cn2c(=O)c3sccc3n(Cc3cccc(F)c3)c2=O)cc1	2.62µM	.	.	/
O=C(COC(=O)c1ccc(O)cc1O)N=c1sccn1Cc1ccccc1Cl	?	.	.	?
COc1ccc2c(c1)CCc1sc(NC(=O)c3ccc(C)cc3)nc1-2	6.6µM	.	.	?
Cc1cc(NC(=O)c2cccc(S(=O)(=O)N3CCCCCC3)c2)n(-c2ccccn2)n1	.	.	.	.
Cc1ccccc1C(=O)NC(NC(=O)c1ccccc1C)c1cccc([N+](=O)[O-])c1	1.7µM	.	.	.
COC(=O)CC1c2ccccc2S(=O)(=O)N1Cc1ccccc1 (stereo unspecified)	.	.	31.6µM	.
SMILES	Pf growth 96h	SARS PLP yeast	Sm TGR block	Pf growth 48h
CCc1nc2ccccc2c(C(=O)OCC(=O)NCc2ccco2)c1C	/	.	35.5µM	?
Cc1ccc(-c2nc(CS(=O)CC(=O)O)c(C)o2)cc1 (stereo unspecified)	/	/	.	/
Cc1oc(C(C)(C)C)cc1C(=O)N1CCN(C(c2ccccc2)c2ccccc2)CC1	12µM	.	.	5.9µM
COc1ccccc1NC(=S)NCCc1ccc(OC)c(OC)c1	4.65µM	.	.	2.62µM
CC(NC(=O)c1cc2ccccc2o1)c1cccs1 (stereo unspecified)	8.28µM	.	.	/
Cc1cc(/C=C2\SC(=O)NC2=O)c(C)n1-c1ccc(N(C)C)cc1	.	.	.	.
Cc1nccc2c1[nH]c1ccccc12	.	.	.	.
Cc1ccc(S(=O)(=O)CC(=O)c2ccc(C(C)(C)C)cc2)cc1	2.6µM	.	.	2.3µM
CC1CCCN(Cc2c(O)ccc3c(=O)c(-c4nc5ccccc5s4)c(N)oc23)C1 (stereo unspecified)	0.066µM	.	.	0.074µM
CC(C)n1cnc2c(N(C)c3cccc(Cl)c3)nc(N(CCO)CCO)nc21	9.28µM	.	.	13.1µM
CCOc1ccc(C(C)C)cc1S(=O)(=O)Nc1cccc(-c2ccc(N3CCOCC3)nn2)c1	/	/	.	/
CCCc1nc2c(=O)n(C)c(=O)[nH]c2n1CCC	10µM	.	.	/

Bioassay records: PubChem BioAssay, National Center for Advancing Translational Sciences (NCATS)
